According to the supplement of paper PMC4022240:
± gives the standard deviation.

T1: HaloTag-ATRX ADD domain (163-292)
T1 chain: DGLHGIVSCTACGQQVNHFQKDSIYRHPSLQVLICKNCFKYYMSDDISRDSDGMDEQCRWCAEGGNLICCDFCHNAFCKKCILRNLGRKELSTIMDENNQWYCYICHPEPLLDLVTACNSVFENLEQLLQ

B1: Unmod H2B variant P E P V K S A P V P K K G (peptide)
chain: PEPVKSAPVPKKG
B2: Unmod H2A variant L N K L L G G V T I A Q G (peptide)
chain: LNKLLGGVTIAQG
B3: Unmod H2B variant I S K K G F K K A V V K T (peptide)
chain: ISKKGFKKAVVKT
B4: Unmod H2B variant P K K G S K K A V T K A Q (peptide)
chain: PKKGSKKAVTKAQ
B5: Unmod H2A variant L Q L A I R N D E E L N K (peptide)
chain: LQLAIRNDEELNK

Biological target: T1, HaloTag-ATRX ADD domain (163-292)
Assay: peptide microarray binding signal (635 nm), min-max normalized on array (fraction of array maximum); higher = stronger binding
Details: peptide region: Unmod H2B variant; binder concentration: 50 nM
Outline: (§1)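 Binding signal is the mean intensity of triplicate spots, min-max scaled within each library. Histone 13-mer peptide–cellulose conjugates were spotted in triplicate on nitrocellulose with a Cy3 tracer and blocked overnight at 4°C. Probing lasted 1 h at 4°C, either with biotin-labelled HaloTag reader fusions (10 nM to 1 μM) and streptavidin-Alexa Fluor 647 or with rabbit histone antibodies (1:10,000 to 1:2,000) and anti-rabbit Alexa 647. An Axon GenePix 4000B read signal at 635 nm and misprints at 532 nm.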

| Binder | peptide microarray binding signal |
| --- | --- |
| B1 | 0.007868 ± 4.2e-05 |
| B3 | 0.00683 ± 0.00024 |
| B4 | 0.00561 ± 0.00027 |

Same assay, conditions: peptide region: Unmod H2B variant; binder concentration: 500 nM

| Binder | peptide microarray binding signal |
| --- | --- |
| B1 | 0.0166 ± 0.00043 |
| B3 | 0.0118 ± 0.00025 |
| B4 | 0.008048 ± 4.3e-05 |

Biological target: HaloTag-ING2 PHD (mouse Ing2 200-280)
Assay: as above
Details: peptide region: Unmod H2B variant; binder concentration: 10 nM
Outline: as §1

| Binder | peptide microarray binding signal |
| --- | --- |
| B1 | 0.00889 ± 0.00055 |
| B3 | 0.00227 ± 7.3e-05 |
| B4 | 0.00275 ± 0.00016 |

Same assay, conditions: peptide region: Unmod H2B variant; binder concentration: 100 nM

| Binder | peptide microarray binding signal |
| --- | --- |
| B1 | 0.0274 ± 0.0037 |
| B3 | 0.00602 ± 0.00021 |
| B4 | 0.00354 ± 0.00011 |

Biological target: anti-H3K4me3 antibody ab8580
Assay: as above
Details: peptide region: Unmod H2B variant; binder concentration: 1:2,000 dilution
Outline: as §1

| Binder | peptide microarray binding signal |
| --- | --- |
| B1 | 0.00279 ± 0.00019 |
| B3 | 0.00051 ± 8.6e-06 |
| B4 | 0.000378 ± 7.7e-06 |

Same assay, conditions: peptide region: Unmod H2B variant; binder concentration: 1:10,000 dilution

| Binder | peptide microarray binding signal |
| --- | --- |
| B1 | 0.00251 ± 0.00026 |
| B3 | 0.000685 ± 7.2e-06 |
| B4 | 0.000628 ± 6.7e-06 |

Biological target: anti-H3K9me3 antibody ab8898
Assay: as above
Details: peptide region: Unmod H2B variant; binder concentration: 1:2,000 dilution
Outline: as §1

| Binder | peptide microarray binding signal |
| --- | --- |
| B1 | 0.000997 ± 6.3e-05 |
| B3 | 0.000257 ± 2.7e-06 |
| B4 | 0.000196 ± 2.1e-06 |

Same assay, conditions: peptide region: Unmod H2B variant; binder concentration: 1:10,000 dilution

| Binder | peptide microarray binding signal |
| --- | --- |
| B1 | 0.00144 ± 5.1e-05 |
| B3 | 0.000461 |
| B4 | 0.000577 ± 6.2e-06 |

Biological target: T1, HaloTag-ATRX ADD domain (163-292)
Assay: as above
Details: peptide region: Unmod H2A variant; binder concentration: 50 nM
Outline: as §1

| Binder | peptide microarray binding signal |
| --- | --- |
| B2 | 0.027 ± 0.0084 |
| B5 | 0.0213 ± 0.0039 |

Same assay, conditions: peptide region: Unmod H2A variant; binder concentration: 500 nM

| Binder | peptide microarray binding signal |
| --- | --- |
| B2 | 0.0141 ± 0.0028 |
| B5 | 0.0279 ± 0.0038 |

Biological target: HaloTag-ING2 PHD (mouse Ing2 200-280)
Assay: as above
Details: peptide region: Unmod H2A variant; binder concentration: 10 nM
Outline: as §1

| Binder | peptide microarray binding signal |
| --- | --- |
| B2 | 0.00615 ± 0.00035 |
| B5 | 0.005968 ± 4.9e-05 |

Same assay, conditions: peptide region: Unmod H2A variant; binder concentration: 100 nM

| Binder | peptide microarray binding signal |
| --- | --- |
| B2 | 0.0259 ± 0.0025 |
| B5 | 0.03182 ± 0.00024 |

Biological target: anti-H3K4me3 antibody ab8580
Assay: as above
Details: peptide region: Unmod H2A variant; binder concentration: 1:2,000 dilution
Outline: as §1

| Binder | peptide microarray binding signal |
| --- | --- |
| B2 | 0.00748 ± 0.0012 |
| B5 | 0.0182 ± 0.0049 |

Same assay, conditions: peptide region: Unmod H2A variant; binder concentration: 1:10,000 dilution

| Binder | peptide microarray binding signal |
| --- | --- |
| B2 | 0.00177 ± 0.0002 |
| B5 | 0.00422 ± 0.00051 |

Biological target: anti-H3K9me3 antibody ab8898
Assay: as above
Details: peptide region: Unmod H2A variant; binder concentration: 1:2,000 dilution
Outline: as §1

| Binder | peptide microarray binding signal |
| --- | --- |
| B2 | 0.0011 ± 4.3e-05 |
| B5 | 0.00439 ± 0.00042 |

Same assay, conditions: peptide region: Unmod H2A variant; binder concentration: 1:10,000 dilution

| Binder | peptide microarray binding signal |
| --- | --- |
| B2 | 0.00138 ± 3.6e-05 |
| B5 | 0.00588 ± 0.00021 |
